According to PubChem BioAssay (Tox21):
Results filed as inconclusive are left out. Activity calls are given as the source filed them. Unless noted, calls follow the shape of the dose curve; as a rule, active = well fitted curve in the direction sought with a large enough effect in the repeat runs; inconclusive = weak or mixed curves; inactive = no such curve, though single readings can be large; an effect the other way counts as inactive or inconclusive.

What was measured:
[1] = qHTS assay to identify small molecule antagonists of the thyroid receptor (TR) signaling pathway - cell viability counter screen (AID 743064); also: nearly all actives have a fitted effect of over 50% in size
Outline: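 Compounds were tested on GH3.TRE-Luc cells in the presence of T3 at 1 nM final. Following 23.5 h at 37 °C, cell viability was quantified by CellTiter-Fluor.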

[2] = qHTS assay to identify small molecule antagonists of the thyroid receptor (TR) signaling pathway (AID 743065); also: series mostly up to about 70 µM; nearly all actives have a fitted effect of over 55% in size
Outline: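 GH3.TRE-Luc rat pituitary cells (two TREs driving luciferase) were dosed with compound, then stimulated with 1 nM T3 (final) for 23.5 h at 37 C. ONE-Glo luminescence was the read-out, with CellTiter-Fluor fluorescence as the cytotoxicity counter-screen.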

[3] = test system: thyroid hormone receptor (rat, GH3 cells); test: qHTS assay to identify small molecule agonists of the thyroid receptor (TR) signaling pathway (AID 743066; calls by dose curve)
[4] = target: Estrogen receptor (Homo sapiens) (UniProt P03372); test: qHTS assay to identify small molecule antagonists of the estrogen receptor alpha (ER-alpha) signaling pathway (AID 743069; active = well fitted curve in the direction sought with a large enough effect in the signal ratio in the repeat runs, not every such curve was filed as active; the % refers to the signal ratio)
Estrogen receptor (Homo sapiens), sequence (P03372 whole entry, looked up): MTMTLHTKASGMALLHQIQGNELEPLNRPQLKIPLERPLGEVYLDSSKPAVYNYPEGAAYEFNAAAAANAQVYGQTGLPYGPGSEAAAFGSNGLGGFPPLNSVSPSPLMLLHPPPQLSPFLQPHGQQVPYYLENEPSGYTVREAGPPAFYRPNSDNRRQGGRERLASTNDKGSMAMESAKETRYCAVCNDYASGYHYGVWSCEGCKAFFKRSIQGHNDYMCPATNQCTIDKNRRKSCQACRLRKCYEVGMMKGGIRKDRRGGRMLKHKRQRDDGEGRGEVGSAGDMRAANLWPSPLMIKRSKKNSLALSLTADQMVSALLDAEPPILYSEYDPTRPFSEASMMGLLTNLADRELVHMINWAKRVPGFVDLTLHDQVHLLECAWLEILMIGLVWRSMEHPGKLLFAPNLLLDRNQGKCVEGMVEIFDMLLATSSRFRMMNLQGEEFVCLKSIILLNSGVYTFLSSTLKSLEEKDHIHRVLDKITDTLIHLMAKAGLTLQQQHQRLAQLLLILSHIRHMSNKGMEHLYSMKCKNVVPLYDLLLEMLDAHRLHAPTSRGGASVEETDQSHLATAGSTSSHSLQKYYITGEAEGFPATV
Outline: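 HEK293 ER-alpha-UAS-bla GripTite cells, held overnight in 2% charcoal-stripped FBS, 5,000 cells/well, preincubated 4 h, then compound plus 17beta-estradiol for 18 h at 37C. Beta-lactamase read by LiveBLAzer B/G FRET substrate, 2 h at room temperature.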

[5] = qHTS assay to identify small molecule antagonists of the estrogen receptor alpha (ER-alpha) signaling pathway - cell viability counter screen (AID 743074; calls by dose curve;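 also: HEK293 cells carrying ER-alpha-UAS-bla reporter stimulated with 17beta-estradiol; nearly all actives have a fitted effect of over 45% in size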)
[6] = target: Estrogen receptor (Homo sapiens) (UniProt P03372); test: qHTS assay to identify small molecule agonists of the estrogen receptor alpha (ER-alpha) signaling pathway (AID 743075; calls by dose curve)
[7] = target: Estrogen receptor (Homo sapiens) (UniProt P03372); test: qHTS assay to identify small molecule agonists of the estrogen receptor alpha (ER-alpha) signaling pathway using the BG1 cell line (AID 743079); also: nearly all actives have a fitted effect of over 20% in size
[8] = qHTS assay to identify small molecule antagonists of the estrogen receptor alpha (ER-alpha) signaling pathway using the BG1 cell line (AID 743080; calls by dose curve;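 also: BG1 cells stimulated with 17beta-estradiol alongside compound; series mostly up to about 70 µM; nearly all actives have a fitted effect of over 25% in size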)
Outline: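 BG1-Luc-4E2 cells (endogenous full-length ER-alpha, 4xERE luciferase) hormone-starved 5 days in charcoal-stripped FBS, plated 4,000/well for 24 h, then compound plus 17beta-estradiol for 21.5 h at 37 C; ONE-Glo luminescence read.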

[9] = qHTS assay to identify small molecule antagonists of the estrogen receptor alpha (ER-alpha) signaling pathway using the BG1 cell line - cell viability counter screen (AID 743081);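 also: compound given together with 17beta-estradiol as the ER stimulus; series mostly up to about 70 µM; nearly all actives have a fitted effect of over 45% in size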
Aromatase (Homo sapiens) = Aromatase (Homo sapiens) (UniProt P11511); test: qHTS assay to identify aromatase inhibitors (AID 743083); also: series mostly up to about 70 µM; nearly all actives have a fitted effect of over 55% in size
Aromatase (Homo sapiens), sequence (P11511 whole entry, looked up): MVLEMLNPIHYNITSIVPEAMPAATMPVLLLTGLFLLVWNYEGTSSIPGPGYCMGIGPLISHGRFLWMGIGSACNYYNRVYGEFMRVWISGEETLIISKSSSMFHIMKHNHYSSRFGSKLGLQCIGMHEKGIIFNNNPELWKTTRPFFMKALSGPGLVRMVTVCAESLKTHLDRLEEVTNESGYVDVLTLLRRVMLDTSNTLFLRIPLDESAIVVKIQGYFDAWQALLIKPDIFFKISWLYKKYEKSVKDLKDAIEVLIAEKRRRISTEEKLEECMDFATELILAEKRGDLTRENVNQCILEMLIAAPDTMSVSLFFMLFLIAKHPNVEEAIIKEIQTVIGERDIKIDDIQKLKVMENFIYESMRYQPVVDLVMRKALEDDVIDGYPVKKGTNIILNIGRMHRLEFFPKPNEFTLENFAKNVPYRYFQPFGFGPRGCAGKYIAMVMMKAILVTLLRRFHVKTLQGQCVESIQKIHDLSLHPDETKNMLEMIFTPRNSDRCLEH

Measured: Potency

CC1=C(C(=O)O)N2C(=O)[C@@H](NC(=O)[C@H](N)c3ccccc3)[C@H]2SC1
not listed: Aromatase (Homo sapiens)
inactive: all other assays above

CCC[C@@H]1C[C@@H](C(=O)N[C@@H]([C@H]2O[C@H](SC)[C@H](O)[C@@H](O)[C@H]2O)[C@@H](C)O)N(C)C1
inactive: all assays above

CC(=O)OC1CCCCC1C(C)(C)C (centres undefined)
inactive: all assays above

CC(C)Cn1cnc2c1c(=O)n(C)c(=O)n2C
inactive: all assays above

O=C(NCN1CCOCC1)c1cnccn1
inactive: all assays above

CC(=O)CCc1ccc(OC(C)=O)cc1
inactive: all assays above

OC1OCCOC1O (centres undefined)
inactive: all assays above

Nc1nnnn1-c1ccccc1
inactive: all assays above

Cn1nnc2c(C(N)=O)ncn2c1=O
inactive: all assays above

COP(=O)(O)OP(=O)(O)OC
inactive: all assays above

CCOc1cccc(N)c1
inactive: all assays above

CC1c2ccccc2CN1NC(=O)c1ccc(Cl)c(S(N)(=O)=O)c1 (centres undefined)
inactive: all assays above

O=C(O)CNC(=O)CNC(=O)CNC(=O)CSC(=O)c1ccccc1
inactive: all assays above
